CRFBP-R2 block: CRF-BP/CRF-R2 complex antagonism. hit rate 0.59% among 350,000. inhibition, % at 11.8 µM. AID 588475. HEK293 CRF-R2/CRF-BP, CRF-induced calcium fluorescence;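 active = inhibition of the ligand-induced calcium signal above about 50% at the single tested concentration, limit read from the data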
CRFR2-BP ag: agonists of human CRF-binding protein/CRF-R2 receptor complex. AID 588473. HEK293 CRF-R2/CRF-BP, calcium dye fluorescence (FLIPR); percent of saturating CRF peptide response. activation, % at 13.2 µM. hit rate 0.46% among 350,000;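 active = activation of at least 50%, plus an integration ratio under a set limit after plate pattern correction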;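 also: plate controls were neutral control wells without compound for no effect and CRF at EC100 for full effect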
RTF Ca sens act: increases calcium sensitivity of human cardiac regulated thin filaments; activation, % at 7.2 µM; IANBD-labeled TnC RTF fluorescence at EC20 calcium; 0% EC20 calcium, 100% full calcium; P19429+P45379; AID 493008; hit rate 0.24% among 340,000;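 active = activation above the mean over all tested compounds plus 3 SD, cut at about 30% in these data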;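 also: rise in fluorescence read as greater calcium sensitivity of cardiac thin filaments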
IDE act: IDE (human) activation, cell-based; hit rate 0.073% among 340,000; AID 493087; activation, % at 5.96 µM; P14735; HEK cells, FAbeta-B cleavage, fluorescence polarization; 0% vehicle, 100% cell-free pure enzyme wells;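 active = activation above the mean of all tested compounds plus 3 SD, set per screening campaign, cut at about 17% in these data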
Cardiac RTF inh: cardiac RTF calcium desensitization; P19429+P45379; IANBD-labeled cardiac RTF, Ca2+ fluorescence; inhibition, % at 7.15 µM; hit rate 0.12% among 340,000; AID 493244;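 active = inhibition above the mean inhibition of all tested compounds plus 3 SD, cut at about 17% in these data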;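 also: assay run at fixed EC70 calcium of 1.6 mM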
IDE cell inh: cellular human IDE inhibition | P14735 | HEK cells, FAbetaB cleavage, fluorescence polarization | inhibition, % at 5.59 µM | hit rate 0.41% among 320,000 | AID 434962;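 active = percent inhibition above the average of all tested compounds plus 3 SD, set per screening campaign, cut at about 16% in these data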;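 also: IDE supplied by intact live HEK cells; FP after avidin binding of uncleaved biotin substrate so inhibition keeps polarization high; 0% = DMSO wells and 100% = 60 µM reference IDE inhibitor Ii1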
IDE inh confirm: confirmation of human insulin-degrading enzyme inhibitors in cells | shares compounds with IDE cell inh | HEK cells, FAbetaB cleavage, fluorescence polarization | inhibition, % at 5.59 µM | hit rate 51% among 1,200 | AID 435028;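 active = mean inhibition across triplicate wells above the cutoff set by the earlier primary insulin-degrading enzyme screen, cut at about 16% in these data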;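 also: 0% = DMSO wells and 100% = 60 µM reference IDE inhibitor Ii1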
HEK293 tox: counter-screen for IDE inhibitors: cytotoxicity in HEK cells | HEK293 cytotoxicity, ATP luminescence | hit rate 28% among 1,200 | inhibition, % at 5.59 µM | AID 449730 | shares compounds with IDE cell inh; in the data active = inhibition above about 22%;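 also: 0% = vehicle wells and 100% = reference cytotoxic drug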
The depositor's hits bear a star; i = inactive; . = no result shown; + = active, no number. This is a sample that favours compounds with a hit; in the whole collection about 1.5% have one here.

SMILES	CRFBP-R2 block	CRFR2-BP ag	RTF Ca sens act	IDE act	Cardiac RTF inh	IDE cell inh	others
COc1ccccc1-c1nc2cc(Cl)ccc2c(=O)n1O	2	1	-2	0	-3	5
O=c1c2ccccc2sn1-c1ccc(S(=O)(=O)N2CCCC2)cc1	-4	4	-9	-50	-1	38*	IDE inh confirm=12;HEK293 tox=22
COc1ccc(N=Cc2sc(O)c3ccccc23)cc1	-320	271*	79*	-66	-145	61*	IDE inh confirm=90*;HEK293 tox=10
CN(C)S(=O)(=O)c1ccc(NC(=O)CSc2ncnc3ccccc23)cc1	-53	-4	-1	-8	-6	19*	IDE inh confirm=1;HEK293 tox=11
OCC[C@H]1C[C@H](O)[C@@H](O)[C@]2(OCc3ccccc32)O1	0	2	5	1	-1	-1
O=C1Nc2ccccc2/C1=C/c1cnc(-c2ccccc2)[nH]1	-25	42	36*	-32	-63	32*	IDE inh confirm=30*;HEK293 tox=9
COC1=CC(=Cc2c(N)n3nc(CC(=O)N4CCOCC4)sc3nc2=O)C=C(OC)C1=O	-109	151*	12	-100	-8	121*	IDE inh confirm=26*;HEK293 tox=6
COc1ccc(S(=O)(=O)N(C)C)cc1NC(=O)Cc1cccs1	11	-1	-2	3	-1	1
CCOc1ccccc1OCC(=O)Nc1ccc(N2CCOCC2)cc1N1CCOCC1	-4	0	-12	6	1	.
Cn1c(/C(C#N)=C/c2ccc(-c3ccc(S(N)(=O)=O)cc3)o2)nc2ccccc21	-31	18	45*	-7	-18	26*	IDE inh confirm=47*;HEK293 tox=46*
CCOc1ccc(/C=C/C(=O)c2c(O)c3ccccc3oc2=O)cc1	20	2	-1	5	-13	-5
NC(=O)c1cc([N+](=O)[O-])ccc1NCc1cnccn1	8	-1	-5	8	-15	5
Cc1c(Br)c([N+](=O)[O-])nn1CC(=O)c1ccccc1	-2	0	0	-2	2	-4
Cc1cc([N+](=O)[O-])ccc1NCc1ccc2ccccc2c1	18	0	-5	-3	5	-4
COc1cccc(C2C=C(c3ccc(Br)s3)Nc3ncnn32)c1OC (stereo unspecified)	-89	106*	37*	-50	-39	32*	IDE inh confirm=6;HEK293 tox=21
COCCN1C(=O)/C(=C/c2ccc(N3CCCC3)cc2C)SC1=S	-263	182*	69*	-25	-76	49*	IDE inh confirm=57*;HEK293 tox=15
Cc1ccc(Nc2nc(CSc3nnc(-c4cccnc4)n3-c3ccccc3C)cs2)cc1	-24	-5	7	-11	0	5
O=C(NCc1ccco1)c1ccc(N2CCCCC2)c([N+](=O)[O-])c1	1	-2	-5	2	6	-3
COCOc1ccc(/C=C/C(=O)c2c(OCOC)cc(OCOC)c(CC=C(C)C)c2O)cc1OCOC	0	1	.	.	.	-2
CCOc1cc(/C=C(/C#N)C(=O)Nc2ccc(O)cc2)cc(Br)c1O	-81	96*	7	-58	-9	38*	IDE inh confirm=75*;HEK293 tox=57*
COc1cccc(NC(=O)COC(=O)CCC2CCCC2)c1	12	-2	-2	5	1	3
CCN1CCN(S(=O)(=O)c2ccc(Cl)c(C(=O)N(CCc3ccccc3)Cc3ccccc3)c2)CC1	-5	19	-9	5	0	.
O=C(Nc1ccc(N2CCN(c3ccc(C(F)(F)F)cn3)CC2)nc1)c1cccs1	5	-1	-3	-19	1	17*	IDE inh confirm=7;HEK293 tox=31*
O=C(Nc1ccccc1C(=O)O)/C(=C/c1ccc([N+](=O)[O-])cc1)NC(=O)c1ccc(Br)o1	1	1	1	6	-8	-4
CC(=Nc1cccc(C)c1)c1sc2ccccc2c1O	-51	8	-10	-26	-4	16*	IDE inh confirm=29*;HEK293 tox=8
SMILES	CRFBP-R2 block	CRFR2-BP ag	RTF Ca sens act	IDE act	Cardiac RTF inh	IDE cell inh	others
CN(C#N)c1nccc(-c2cccs2)n1	3	0	-5	3	2	-3
CCCCNc1ccc2c3c(cccc13)C(=O)N(CCCC)C2=O	-132	194*	+	45*	i	.
N=C1/C(=C\c2ccc(SCc3ccco3)o2)C(=O)N=C2SC=NN12	-39	42	15	-31	-31	25*	IDE inh confirm=13;HEK293 tox=8
CCn1c(COc2ccc(C)cc2)nnc1SCc1ccc(C#N)cc1	15	-4	-3	0	-2	18*	IDE inh confirm=8;HEK293 tox=13
Cc1ccc(NC(=O)/C(=C/c2ccco2)c2ccccc2)c(C)c1	9	1	-4	3	4	-1
COc1ccc(Nc2nnc(SCC(=O)c3cc(C)n(CC4CCCO4)c3C)s2)cc1 (stereo unspecified)	11	-2	-1	0	-2	0
c1ccc2c(c1)[nH]c1c(N3CCOCC3)ncnc12	1	0	0	-12	-2	18*	IDE inh confirm=8;HEK293 tox=20
O=S(=O)(c1ccccc1)c1ccc(N2CCCCCC2)cc1	2	1	-5	8	2	6
Cc1oc(C)c2c(=O)ccc3c(c12)OC(N)=C(C#N)C3c1ccc(F)cc1 (stereo unspecified)	3	2	7	-86	-19	27*	IDE inh confirm=68*;HEK293 tox=10
CSc1nnc(N2C(=O)C(O)=C(C(=O)c3ccco3)C2c2cccc(Cl)c2)s1 (stereo unspecified)	-21	23	9	-6	-11	29*	IDE inh confirm=7;HEK293 tox=7
COc1ccc(C2C(C(=O)c3ccco3)=C(O)C(=O)N2c2nnc(C)s2)cc1 (stereo unspecified)	14	5	2	3	-4	-6
Cc1ccccc1-n1c(SCc2csc(Nc3ccccc3)n2)nnc1-c1cccnc1	-12	0	-11	-13	-4	21*	IDE inh confirm=7;HEK293 tox=20
COc1ccc(C)cc1NCc1ccc([N+](=O)[O-])cc1	28	-5	-10	7	0	-4
CC(=O)Nc1ccc(Nc2nc3ccccc3nc2NS(=O)(=O)c2ccc(Cl)c([N+](=O)[O-])c2)cc1	65*	-3	1	2	-4	.
CCCCC(=O)N1CCN(c2nc3ccc(Br)cc3s2)CC1	-3	2	1	-22	-10	25*	IDE inh confirm=8;HEK293 tox=42*
O=C(Nc1ccc2c(c1)CCCN2C(=O)c1ccco1)c1cc([N+](=O)[O-])ccc1Cl	21	1	0	5	3	-9
O=C(NCc1ccco1)c1cccc2c1C(=O)c1ccc(N3CCC(Cc4ccccc4)CC3)cc1S2(=O)=O	-14	62*	117*	-17	-197	46*	IDE inh confirm=45*;HEK293 tox=43*
COc1cc(C(=O)NCc2nnc(SCC(=O)NCCc3ccccc3)o2)cc(OC)c1OC	5	-2	2	3	-6	-2
